# Screening results: PubChem BioAssay, Emory University Molecular Libraries Screening Center
# Measles inh: inhibitors of measles virus growth in cells, primary screen, measles RdRp inhibitor project, cell-based, single point, HTS | infected Vero cells, GFP fluorescence, 64 h; hits give low values | z-score (no concentration beside the values) | 33,000 compounds, 0.1% hits | AID 745, 2007; in the data active = z-score below about -3
# * hit, by the source's call. The full list was thinned out, with hits kept by preference.
SMILES,Measles inh
CC1CCCC(C)N1CCNC(=O)CCN1C(=O)COc2ccccc21 (stereo not drawn),-0.4
CCOc1ccc(NC(=O)CC23CC4CC(CC(C4)C2)C3)cc1,-0.82
Cc1nc2sc(C(c3ccco3)N3CCN(CCO)CC3)c(O)n2n1 (stereo not drawn),1.2
CCc1ccc(-c2cn(-c3ccc(OC)cc3)c(=S)[nH]2)cc1,-0.09
CC(=O)NC(c1ccccc1)c1cc(Cl)c2cccnc2c1O (stereo not drawn),-0.77
CCc1ccccc1NC(=O)c1ccc(F)c(S(=O)(=O)N2CCC(C)CC2)c1,-0.08
Cc1cccc2c1-c1ncccc1C2=Nc1ccccc1,-0.59
CCOC(=O)C1=NNC2C(=O)N(c3ccc(C)c(C)c3)C(=O)C12 (stereo not drawn),-0.67
COc1ccc(C2CC(C(F)(F)F)n3ncc(C(=O)NC(C)C)c3N2)cc1OC (stereo not drawn),0.57
O=C1C2C3CCC(C3)C2C(=O)N1c1ccccc1F (stereo not drawn),-0.46
Cc1ccccc1NC(=O)C(C(C)C)N1C(=O)c2ccccc2C1=O (stereo not drawn),1.2
N#Cc1ccc(N2C(=O)C3C4C=CC(C4)C3C2=O)cc1 (stereo not drawn),0.54
CC1CCCCC1NC(=O)c1ccc(Sc2ccc(Br)cc2)c([N+](=O)[O-])c1 (stereo not drawn),0.68
NS(=O)(=O)c1ccc(CCNC(=O)C2CCCN(S(=O)(=O)c3cccc4nsnc34)C2)cc1 (stereo not drawn),-0.81
N#CC1C(=O)NC(=O)C(C(=O)S)C12CCCCC2 (stereo not drawn),0.17
O=S(=O)(c1ccc(Cl)cc1)N1CCN(S(=O)(=O)c2ccc3ccccc3c2)CC1,1.2
COc1ccc(C)cc1NC(=O)C1CCN(C(=O)c2ccccc2C)CC1,-0.49
COc1nc(Cl)cc(C)c1C(=O)NCc1ccc(Cl)cc1,-0.85
CCOc1ccc(C(=O)Nc2ccc3oc(-c4cccc(I)c4)nc3c2)cc1[N+](=O)[O-],-0.82
COc1cc(C=Cc2nc3cc(Cl)ccc3c(=O)n2-c2ccccc2F)cc(OC)c1OC,-0.49
C=CCOC(=O)C1=C(C)Nc2[nH]c(=O)[nH]c(=O)c2C1c1cccs1 (stereo not drawn),-0.09
Cc1ccc(C)c(CN2C(=O)CSc3ccc(C(=O)NCCc4ccccc4)cc32)c1,1.6
c1ccc2c(c1)nc(N1CCCCC1)c1nncn12,-0.32
O=C(c1cnn2c(C(F)(F)F)cc(-c3ccccc3)nc12)N1CCc2ccccc2C1,-0.29
CCCCOC(=O)c1ccc(NC(=O)c2cncc(Br)c2)cc1,-0.26
SMILES,Measles inh
CCC(C)c1ccc(NC(=O)CSc2nnnn2-c2ccc(OC)cc2)cc1 (stereo not drawn),0.78
COc1ccc(Cc2c(Cl)ncnc2Cl)cc1,-0.43
CC(C)CCNS(=O)(=O)c1ccc2c(c1)CCN2C(=O)C1CCC1,1.9
COc1ccc([N+](=O)[O-])cc1NC(=O)c1cccc(F)c1,-5.2*
O=C(CSc1nc2c(sc(=S)n2Cc2ccco2)c(=O)n1-c1ccccc1)N1CCN(c2ccccc2)CC1,-0.6
CC1CCC(C(=O)NC(C(=O)NCc2ccccn2)C(C)C)CC1 (stereo not drawn),-3.1*
COc1cccc(C(=O)Nc2ccc(S(=O)(=O)Nc3nc(C)cc(C)n3)cc2)c1,0.58
CC(C)(C)c1cc(Br)ccc1OCCCN1CCOCC1,-3.3*
CCOc1cccc2c1OC1(C)NC(=S)NC2C1C(=O)Nc1ccc(C)cc1C (stereo not drawn),0.33
O=c1[nH]c2ccc(Cl)cc2c(-c2ccccc2)c1SCCO,-0.29
CCOc1ccc(C(=O)Nc2cc3nn(-c4ccc(OC)cc4)nc3cc2C)cc1[N+](=O)[O-],-0.1
O=C(C1CCC(Cn2c(=S)[nH]c3ccccc3c2=O)CC1)N1CCN(C2CCCCC2)CC1 (stereo not drawn),-0.36
CCN(CCNC(=O)C1CCCN(S(=O)(=O)c2cccc3nsnc23)C1)c1ccccc1 (stereo not drawn),-3.3*
N#Cc1ccc(-c2ccccc2)nc1SCC(=O)c1ccccc1,-0.61
CCCCOC(=O)c1ccccc1N1C(=O)C2C3CCC(C3)C2C1=O (stereo not drawn),-0.03
CCOc1ccc(/C(O)=C2\C(=O)C(=O)N(Cc3cccnc3)C2c2ccc(Br)cc2)cc1 (stereo not drawn),-0.68
O=C(Nc1nccs1)c1cc2cc(Br)ccc2oc1=Nc1cccc(C(F)(F)F)c1,-0.02
Cc1cc(C)nc(NS(=O)(=O)c2ccc(Br)cc2)n1,-3.1*
COC(=O)CSc1nc(-c2ccccc2)cc(-c2cccc(F)c2)c1C#N,0.67
COc1ccc(C2=NN(S(=O)(=O)c3ccccc3)C(c3ccccc3)C2)cc1OC (stereo not drawn),0.21
Cc1ccc(NC(=O)Cn2c(C)nc3sc4c(c3c2=O)CCCC4)cc1F,-1.4
COc1ccc2cc(S(=O)(=O)NCCC34CC5CC(CC(C5)C3)C4)ccc2c1,-0.89
O=C(CN1CCCCC1)Nc1c2c(nc3ccccc13)CCC2,0.44
O=C(O)CCc1ccc(-c2ccc(F)cc2)n1-c1cccc(C(F)(F)F)c1,-0.55
COc1ccc([N+](=O)[O-])cc1NC(=O)c1cccc(C(=O)Nc2cc([N+](=O)[O-])ccc2OC)c1,-0.38
SMILES,Measles inh
CCN1CCN(c2cc(C)c3cc(NC(=O)Cc4cccc(C)c4)ccc3n2)CC1,-1.5
CC1CCC(C(=O)NC(C(=O)Nc2ccc(C(C)C)cc2)C(C)C)CC1 (stereo not drawn),-0.83
CCOc1ccccc1NC(=O)CN1C(=O)C2C3C=CC(C3)C2C1=O (stereo not drawn),1.3
Cc1ccccc1C(=O)N1CCC(C(=O)Nc2ccccc2C(F)(F)F)CC1,0.84
O=C(Nc1ccc(Cc2ccncc2)cc1)C1CCCN1S(=O)(=O)c1ccccc1 (stereo not drawn),-0.89
COc1ccc(C2CC(c3c(-c4ccccc4)c4cc(Cl)ccc4[nH]c3=O)=NN2C(=O)CCC(=O)O)cc1 (stereo not drawn),-0.07
O=C(c1ccc(S(=O)(=O)N2CCOCC2)cc1)N1CCCC1,-0.23
Cc1nc(NC(C)CCc2ccccc2)c2sc3nc4c(cc3c2n1)COC(C)(C)C4 (stereo not drawn),0.36
O=C(CCN1C(=O)COc2ccccc21)NCCc1ccc(Cl)cc1,-0.22
COc1ccccc1NC(=O)c1cccc([N+](=O)[O-])c1,-0.86
COc1ccc(CNS(=O)(=O)c2ccc3[nH]c(=O)sc3c2)c(OC)c1,0.86
CCc1ccc(NC(=O)C2CCN(C(=O)c3ccccc3C)CC2)cc1,-5*
Cc1sc2ncn(CC(=O)Nc3ccc(C(F)(F)F)cc3)c(=O)c2c1S(=O)(=O)N1CCOCC1,-1.7
O=C(NCc1ccco1)c1ccc2c(=O)n(C3CCCCC3)c(SCc3ccc(Cl)cc3)nc2c1,1.9
Cc1cccc(C)c1OCCCCCCN1CCOCC1,-0.51
CCCCCSc1nc2ccccc2[nH]1,-0.16
CC1=C(C(=O)OC(C)C)C(c2cc3c(cc2[N+](=O)[O-])OCO3)C2=C(CC(C)(C)CC2=O)N1 (stereo not drawn),-0.77
COC(=O)c1ccc(Nc2cc(N3CCOCC3)c3noc4c3c2C(=O)c2ccccc2-4)cc1,-0.1
COc1ccc(Cc2nc(C)cc(Cl)n2)cc1Cl,-3.8*
COc1ccc(C(C)=O)cc1N1C(=O)C2C3C=CC(C3=C(c3ccccc3)c3ccccc3)C2C1=O (stereo not drawn),-0.22
Cc1ccc(NC(=O)C2C3NC(=S)NC2(C)Oc2ccc(Br)cc23)c(C)c1 (stereo not drawn),-3.3*
O=C(CNS(=O)(=O)c1cccs1)N1CCN(C(=O)c2ccco2)CC1,1.9
COc1ccc(-c2nc3ccc([N+](=O)[O-])cc3nc2-c2ccc(OC)cc2)cc1,2.7
O=S(=O)(Nc1ccccc1Cl)c1cccc2cccnc12,0.28
